PubChem BioAssay
The source made the active and inactive calls. Unless noted, how the calls were made is not given here.

How the values were obtained:
[1] = tested on: Wnt5a (protein binding on small-molecule microarray); test: small molecules binding Wnt5a protein – biophysical, small-molecule microarray, 635/667 nm fluorescence, primary screen (AID 1142); conditions: 635 nm fluorescence, higher = more signal;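 further: fluorescence read at 667 nm with signal to noise per printed feature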
[2] = ATP-based viability of Huh7 replicon cells – cell-based, CellTiter-Glo luminescence, basal, 48 h, cytotoxicity control for HCV replication inhibitor project, primary screen (AID 1143); conditions: higher = more signal, called active from +8 up or from −8 down;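 further: Huh7 hepatoma cells carrying a hepatitis C replication reporter with no stimulus; test concentration not given here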
[3] = Pseudomonas biofilm growth suppression – PAO1 strain, BacTiter-Glo luminescence, LB-PBS, primary screen (AID 1144); conditions: P. aeruginosa PAO1 biofilm, 12 h, higher = more signal
[4] = basal CRE-LacZ reporter activity in PC12 – cell-based, unstimulated, primary screen (AID 1145); conditions: no forskolin, luminescence, 4.5 h, higher = more signal, called active from +8 up or from −8 down
[5] = forskolin-driven CRE-LacZ activity in PC12 – cell-based, CRE-LacZ reporter, forskolin-stimulated, primary screen (AID 1146); conditions: luminescence, 4.5 h, higher = more signal, called active from +8 up or from −8 down;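 further: PC12 cells with 6xCRE LacZ reporter stimulated by forskolin 10 µM; beta-galactosidase reporter signal reflecting CREB driven transcription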
[6] = biological target: Streptavidin (Streptomyces avidinii) (UniProt P22629); test: compounds binding control protein streptavidin – biophysical, small-molecule microarray, 635/667 nm fluorescence, artefact control for SMM compound annotation, primary screen (AID 1147); conditions: higher = more signal;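 further: signal reflects streptavidin binding to arrayed compounds as a control protein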
Chain of Streptavidin (Streptomyces avidinii) (P22629 whole entry, looked up): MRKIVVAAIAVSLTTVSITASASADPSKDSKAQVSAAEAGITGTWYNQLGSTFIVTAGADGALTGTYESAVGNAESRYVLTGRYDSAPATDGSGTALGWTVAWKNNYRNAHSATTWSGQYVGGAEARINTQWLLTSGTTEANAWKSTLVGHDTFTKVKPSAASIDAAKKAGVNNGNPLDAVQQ

[7] = probe aInhba binding on compound microarray – biochemical, small-molecule microarray, 635/667 nm fluorescence, primary screen (AID 1148); conditions: higher = more signal;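 further: score merges 667nm spot fluorescence with signal-to-noise for antibody binding to printed compounds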
Torsin-1A (Homo sapiens) [8] = biological target: Torsin-1A (Homo sapiens) (UniProt O14656); test: TOR1A wild-type binding on microarray – cell lysate, small-molecule microarray, lysate, 635/667 nm, primary screen (AID 1149); conditions: COS7 hTOR1A-WT lysate, 635 nm fluorescence, higher = more signal
Chain of Torsin-1A (Homo sapiens) (O14656 whole entry, looked up): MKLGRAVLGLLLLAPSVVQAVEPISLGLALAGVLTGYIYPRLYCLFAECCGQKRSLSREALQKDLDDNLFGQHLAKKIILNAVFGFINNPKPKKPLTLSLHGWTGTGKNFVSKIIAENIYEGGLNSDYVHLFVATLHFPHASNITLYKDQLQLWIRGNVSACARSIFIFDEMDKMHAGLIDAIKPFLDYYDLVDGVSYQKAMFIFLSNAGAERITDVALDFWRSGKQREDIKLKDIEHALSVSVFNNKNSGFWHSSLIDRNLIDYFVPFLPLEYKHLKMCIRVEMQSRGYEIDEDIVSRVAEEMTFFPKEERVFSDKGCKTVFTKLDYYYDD

Torsin-1A (Homo sapiens) [9] = biological target: Torsin-1A (Homo sapiens) (UniProt O14656); test: torsin A mutant lysate binding on microarrays – cell lysate, small-molecule microarray, COS7 lysate, 635/667 nm fluorescence, primary screen (AID 1150); conditions: COS7 hTOR1A mutant lysate, 635 nm fluorescence, higher = more signal;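 further: score pools 667 nm emission and signal to noise measuring lysate protein binding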
[10] = tested on: Sonic hedgehog protein (Shh); test: Sonic hedgehog microarray binding compounds – biochemical, small-molecule microarray, 635/667 nm fluorescence, primary screen (AID 1151); conditions: 635 nm fluorescence, higher = more signal;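 further: Shh protein binding to compounds spotted on small-molecule microarray slides; score combines spot fluorescence intensity with signal-to-noise across triplicate slides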
[11] = optical density shifts of acrAB sulA E. coli – strain DRC41, OD650, 48 h, E. coli filamentation inducer project, primary screen (AID 1152); conditions: higher = more signal, called active from +8 up or from −8 down;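 further: E. coli MC1000 strain DRC41 lacking acrAB efflux pump and sulA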
[12] = probe aLefty1 binding on compound microarray – biochemical, small-molecule microarray, 635/667 nm fluorescence, primary screen (AID 1153); conditions: higher = more signal;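 further: score merges spot fluorescence with signal-to-noise ratio from the scanned slide images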
[13] = plasmodial surface anion channel blockers, osmotic lysis – cell-based, P. falciparum Indochina, OD700, 1 h, primary screen (AID 1154); conditions: P. falciparum Indochina infected RBC osmotic lysis, higher = more signal, called active from +8 up or from −8 down
[14] = plasmodial surface anion channel blockers, osmotic lysis – cell-based, P. falciparum Indochina, OD700, 2 h, primary screen (AID 1155);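 further: lysis reports solute entry through the parasite surface anion channel PSAC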; conditions: P. falciparum Indochina infected erythrocytes, higher = more signal, called active from +8 up or from −8 down
[15] = changes in parasitized red cell lysis, either direction – P. falciparum Indochina, OD700, 3 h, PSAC antagonist project, primary screen (AID 1156); conditions: P. falciparum-infected erythrocytes, osmotic lysis, higher = more signal, called active from +8 up or from −8 down
[16] = plasmodial surface anion channel blockers, osmotic lysis – cell-based, P. falciparum Indochina, OD700, 18 h, primary screen (AID 1157); conditions: P. falciparum Indochina infected erythrocytes, osmotic lysis OD700, 18 h; higher = more signal, called active from +8 up or from −8 down
[17] = S6 kinase pathway phospho-S6 level changes – cell-based, A549, cytoblot, luminescence, serum-stimulated, primary screen (AID 1158); conditions: 5 h, higher = more signal;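 further: serum-stimulated A549 lung adenocarcinoma cells; signal is phosphorylated S6 detected by cytoblot immunostaining with HRP secondary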
[18] = biological target: NADPH oxidase 2 (Homo sapiens) (UniProt P04839); test: compounds shifting NOX2 Amplex Red fluorescence – cell-based, HEK293-NOX2, PMA-stimulated, NOX inhibitor project, primary screen (AID 1159); conditions: 45 min, higher = more signal, called active from +8 up or from −8 down; further: test concentration not given here
Chain of NADPH oxidase 2 (Homo sapiens) (P04839 whole entry, looked up): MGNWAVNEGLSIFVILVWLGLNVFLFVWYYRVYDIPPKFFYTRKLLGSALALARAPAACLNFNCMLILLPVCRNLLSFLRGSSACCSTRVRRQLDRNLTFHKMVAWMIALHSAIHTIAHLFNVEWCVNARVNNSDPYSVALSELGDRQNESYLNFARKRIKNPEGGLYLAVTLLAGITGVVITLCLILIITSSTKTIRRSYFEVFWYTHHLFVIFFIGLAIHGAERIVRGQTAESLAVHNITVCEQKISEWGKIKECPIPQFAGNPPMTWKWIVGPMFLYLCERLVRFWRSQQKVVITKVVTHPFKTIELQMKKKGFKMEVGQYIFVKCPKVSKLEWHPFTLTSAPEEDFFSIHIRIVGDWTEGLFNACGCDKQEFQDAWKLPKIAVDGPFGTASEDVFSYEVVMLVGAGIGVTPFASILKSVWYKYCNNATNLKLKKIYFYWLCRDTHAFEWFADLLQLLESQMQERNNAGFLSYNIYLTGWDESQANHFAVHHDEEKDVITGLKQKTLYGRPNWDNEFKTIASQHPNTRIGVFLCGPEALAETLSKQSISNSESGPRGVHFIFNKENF

[19] = biological target: NADPH oxidase 4 (Homo sapiens) (UniProt Q9NPH5); test: compounds shifting NOX4 Amplex Red fluorescence – cell-based, HEK293-NOX4, tetracycline-induced, NOX inhibitor project, primary screen (AID 1160); conditions: HEK293-NOX4, Amplex Red H2O2 fluorescence, 45 min; higher = more signal, called active from +8 up or from −8 down
Chain of NADPH oxidase 4 (Homo sapiens) (Q9NPH5 whole entry, looked up): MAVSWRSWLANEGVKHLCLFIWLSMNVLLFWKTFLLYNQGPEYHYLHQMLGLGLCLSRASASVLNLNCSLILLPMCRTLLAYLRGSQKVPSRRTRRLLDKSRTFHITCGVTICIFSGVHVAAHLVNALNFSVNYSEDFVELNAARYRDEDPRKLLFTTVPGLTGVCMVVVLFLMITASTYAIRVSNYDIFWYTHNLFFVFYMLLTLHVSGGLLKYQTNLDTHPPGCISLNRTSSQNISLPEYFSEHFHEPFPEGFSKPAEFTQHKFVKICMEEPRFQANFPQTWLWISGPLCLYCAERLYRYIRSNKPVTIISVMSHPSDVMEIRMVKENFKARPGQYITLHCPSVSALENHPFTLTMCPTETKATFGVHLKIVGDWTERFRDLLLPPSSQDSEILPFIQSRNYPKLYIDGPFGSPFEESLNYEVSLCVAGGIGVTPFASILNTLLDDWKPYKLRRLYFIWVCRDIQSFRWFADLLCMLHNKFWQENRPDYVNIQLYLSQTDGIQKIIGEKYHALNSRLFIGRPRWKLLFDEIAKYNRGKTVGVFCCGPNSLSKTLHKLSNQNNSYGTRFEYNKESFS

[20] = biological target: NADPH oxidase 5 (Homo sapiens) (UniProt Q96PH1); test: compounds shifting NOX5 Amplex Red fluorescence – cell-based, HEK293-NOX5, NOX inhibitor project, primary screen (AID 1161); conditions: HEK293-NOX5, ionomycin, 45 min, higher = more signal
Chain of NADPH oxidase 5 (Homo sapiens) (Q96PH1 whole entry, looked up): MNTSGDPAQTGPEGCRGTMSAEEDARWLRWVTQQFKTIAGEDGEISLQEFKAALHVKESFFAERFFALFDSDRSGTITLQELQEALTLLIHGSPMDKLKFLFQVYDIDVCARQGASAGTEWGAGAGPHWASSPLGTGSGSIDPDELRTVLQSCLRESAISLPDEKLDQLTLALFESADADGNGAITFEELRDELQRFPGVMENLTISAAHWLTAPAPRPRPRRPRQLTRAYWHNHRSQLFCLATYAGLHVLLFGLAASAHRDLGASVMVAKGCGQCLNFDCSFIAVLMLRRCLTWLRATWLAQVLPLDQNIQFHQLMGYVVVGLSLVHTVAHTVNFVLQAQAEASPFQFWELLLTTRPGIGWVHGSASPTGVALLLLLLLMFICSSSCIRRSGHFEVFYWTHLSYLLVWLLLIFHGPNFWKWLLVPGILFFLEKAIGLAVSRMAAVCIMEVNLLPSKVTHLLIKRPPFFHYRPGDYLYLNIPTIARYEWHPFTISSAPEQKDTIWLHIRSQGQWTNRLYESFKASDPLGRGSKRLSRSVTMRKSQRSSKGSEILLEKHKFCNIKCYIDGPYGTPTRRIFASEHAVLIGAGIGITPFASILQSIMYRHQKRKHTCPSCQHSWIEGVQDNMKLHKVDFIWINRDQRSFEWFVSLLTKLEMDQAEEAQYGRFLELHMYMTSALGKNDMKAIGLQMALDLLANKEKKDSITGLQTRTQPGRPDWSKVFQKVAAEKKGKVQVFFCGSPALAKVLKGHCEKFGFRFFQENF

Structure (SMILES) | composite z-score [1] | z-score [2] | z-score [3] | z-score [4] | z-score [5] | composite z-score [6] | composite z-score [7] | composite z-score (Torsin-1A (Homo sapiens) [8]) | composite z-score (Torsin-1A (Homo sapiens) [9]) | composite z-score [10] | z-score [11] | composite z-score [12] | z-score [13] | z-score [14] | z-score [15] | z-score [16] | z-score [17] | z-score [18] | z-score [19] | z-score [20]
C[C@]1(C(=O)NC2CC2)c2ccccc2C(=O)N(Cc2ccc(OC(F)(F)F)cc2)[C@H]1c1ccc(CO)cc1 | -0.0135 | -0.0474 (inactive) | 0.244 (inactive) | 1.64 (inactive) | -0.103 (inactive) | -0.825 | 0.152 | 0.398 | 0.398 | -0.379 | 0.323 (inactive) | -0.0186 | 3.33 (inactive) | 0.258 (inactive) | 4.64 (inactive) | 0.0105 (inactive) | -0.111 | 0.264 (inactive) | 0.731 (inactive) | 0.138
COC(=O)[C@@]1(Cc2ccc(OC)cc2)[C@H]2c3cc(C(=O)N4CCCC4)n(CCc4cc5ccccc5[nH]4)c3C[C@H]2CN1C(=O)c1ccccc1 | 0.409 | -1.84 (inactive) | 0.497 (inactive) | -0.189 (inactive) | 0.375 (inactive) | 1.58 | 0.352 | 0.368 | 1.38 | -0.309 | -1.31 (inactive) | 0.712 | 4.17 (inactive) | 0.852 (inactive) | 1.45 (inactive) | 1.11 (inactive) | -0.231 | 0.00439 (inactive) | 0.319 (inactive) | -3.28
CO[C@H]1O[C@H](CO)[C@@H](OC(=O)c2ccc(Br)cc2)[C@@H]2OC(=O)[C@@H](Cc3ccc4ccccc4c3)C/C=C/C[C@H](Cc3ccc4ccccc4c3)C(=O)O[C@@H]12 | 0.18 | -2.88 (inactive) | 0.4 (inactive) | 0.139 (inactive) | -0.433 (inactive) | 0.48 | -0.103 | 0.0121 | 0.625 | -0.219 | 0.689 (inactive) | -0.113 | 2.52 (inactive) | -0.503 (inactive) | -1.15 (inactive) | -2.1 (inactive) | 1.74 | 1.76 (inactive) | 0.00292 (inactive) | -1.77
C=CCC(OC(C)=O)[C@@H]1[C@@H](N(Cc2ccc(-c3ccccc3)cc2)C(=O)c2cccc3ccccc23)c2cc(OCCCO)ccc2N1C(=O)Cc1ccc2ccccc2c1 (stereo not given in full) | -0.195 | -1.31 (inactive) | 0.457 (inactive) | 0.423 (inactive) | -0.481 (inactive) | -0.0695 | -0.17 | 0.0517 | 0.12 | 0.39 | -0.316 (inactive) | -0.191 | 1.14 (inactive) | 0.355 (inactive) | -0.498 (inactive) | 0.283 (inactive) | 0.393 | 0.949 (inactive) | -0.22 (inactive) | -4.09
C=CC[C@]1(C(=O)N(C)C)N=C(c2ccc(OCCCO)cc2)O[C@H]1c1ccccc1N=[N+]=[N-] | 0.596 | -2.58 (inactive) | 0.00404 (inactive) | 1.99 (inactive) | -1.23 (inactive) | 1.61 | -0.0136 | 0.73 | 0.696 | -1.32 | 0.355 (inactive) | 0.313 | 30.8 (active) | 28.4 (active) | 2.88 (inactive) | 7.33 (inactive) | -0.219 | -1.06 (inactive) | 1.52 (inactive) | 0.668
COCCOC(=O)N1C(=O)[C@@]2(c3cc(C#CC4=CCCCC4)ccc31)[C@H](c1ccccc1OCCO)N1[C@H](c3ccccc3)[C@H](c3ccccc3)OC(=O)[C@H]1[C@@H]2C(=O)N1CCc2cc(OC)c(OC)cc2C1 | 0.316 | -1.93 (inactive) | -0.455 (inactive) | 1.03 (inactive) | 0.904 (inactive) | -0.0953 | -0.305 | -0.148 | 0.536 | 1.79 | -0.26 (inactive) | -0.715 | 2.7 (inactive) | 1.85 (inactive) | 0.578 (inactive) | 1.02 (inactive) | 0.128 | 1.41 (inactive) | 0.739 (inactive) | 1.53
C=CC[C@@]1(C(=O)O)N=C(c2ccc(OCCCO)cc2)O[C@@H]1c1ccccc1 | 1.45 | 0.0076 (inactive) | -0.385 (inactive) | -0.491 (inactive) | -1.2 (inactive) | -1.72 | -0.231 | 4.37 | 4.32 | -0.198 | 0.938 (inactive) | -0.146 | 11.5 (active) | 0.526 (inactive) | 0.208 (inactive) | 0.568 (inactive) | 0.0003 | 0.0822 (inactive) | 1.25 (inactive) | 0.448
O=C1NC(=O)C2C1C=CC(C(O)c1ccc3c(c1)OCO3)N2Nc1ccccn1 (stereo not given) | 0.141 | -0.259 (inactive) | -1.72 (inactive) | 1.01 (inactive) | 0.689 (inactive) | 0.501 | -0.203 | 0.546 | 0.05 | 0.347 | -0.0438 (inactive) | -0.112 | -0.113 (inactive) | -0.665 (inactive) | -0.752 (inactive) | -0.839 (inactive) | 0.883 | -1.27 (inactive) | -3 (inactive) | -1.73
